An excerpt weighted towards active compounds, which were near 1.8% of everything screened.
PI5P4K alpha inh: inhibitors of human PI5P4K alpha; PI5P4Kalpha enzyme, ADP-Glo luminescence, 60 min; stronger effect = lower value; max response, %; 330,000 tested, 1.2% active; AID 652105; active = max response of -50% or lower; inconclusive = between -30% and -50%; inactive = -30% or higher; also: value at the top dose of about 77 µM
Target sequence (P48426 whole entry, looked up): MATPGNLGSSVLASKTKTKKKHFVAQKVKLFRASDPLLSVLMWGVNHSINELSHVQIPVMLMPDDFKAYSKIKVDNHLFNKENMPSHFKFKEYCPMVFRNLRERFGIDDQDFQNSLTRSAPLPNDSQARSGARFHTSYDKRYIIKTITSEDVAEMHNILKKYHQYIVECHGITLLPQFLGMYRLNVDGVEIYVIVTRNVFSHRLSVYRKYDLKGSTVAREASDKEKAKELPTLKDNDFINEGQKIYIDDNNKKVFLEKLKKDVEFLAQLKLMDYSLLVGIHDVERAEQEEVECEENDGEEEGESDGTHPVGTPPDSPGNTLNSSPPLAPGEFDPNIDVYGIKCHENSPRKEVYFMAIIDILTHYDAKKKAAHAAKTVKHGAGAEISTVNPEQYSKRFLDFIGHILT
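Reactions run in 0.038 M HEPES pH 7.4, 0.28 mM EGTA, 0.1% CHAPS and 5% DMSO, with PI5P4Kalpha, substrate, compound and 5 microM ATP final, one hour at room temperature. Readout is ADP-Glo luminescence.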
pAkt inh: Akt phosphorylation inhibition; activity change, % for hits at 50 µM; Neuro2A IGF-stimulated pAkt S473 HTRF, 20 min; stronger effect = lower value; 360,000 tested, 0.32% active; AID 651550; in the data active = activity change below about -80%; inconclusive = mostly about -51% to -80%
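Neuro2A cells in DMEM with 0.5% FBS, overnight at 37 deg C, given compound at single 50 µM final, then IGF (6 nM final) for 20 min at 37 deg C. Lysed; phospho-Akt Ser473 by HTRF after 24 h, 665/615 ratio.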
CtBP-E1A blk: blocks the CtBP interaction with E1A; 340,000 tested, 0.49% active; AlphaScreen GST-E1A/His-CtBP binding, 1536-well; stronger effect = lower value; AID 651724; activity change, % (no concentration beside the values)
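Protein mix (5X: 125 nM each GST-E1A, His-CtBP) was incubated with pinned compound 2 h at 37 deg C in dark, in 50 mM Tris pH 8.0 buffer with 300 mM NaCl. Glutathione donor and nickel acceptor beads followed; AlphaScreen signal read after 1 h.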
Six1-Eya2 inh: inhibitors of human Six1/Eya2 interaction; Q15475+O00167; AlphaScreen GST-Six1/His-Eya2 binding, biochemical; stronger effect = lower value; activity change, % (test concentration not listed); 360,000 tested, 0.56% active
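Homogeneous AlphaScreen proximity assay pairing GST-Six1 with His-tagged Eya2 (added as 5X mix: 250 nM and 500 nM) in 50 mM Tris pH 8.0, 300 mM NaCl, 1 mM TCEP. Glutathione donor and nickel acceptor beads; 1 h, 37 °C, dark.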
PI4K2A block: PI4K2A (human) kinase inhibition; Q9BTU6; purified PI4K2A, ADP-Glo luminescence, 1 h; stronger effect = lower value; activity change, negative = inhibition, % at 76.9 µM; 420,000 tested, 0.13% active; AID 1346378; in the data active = activity change below about -50%; inconclusive = mostly about -30% to -49%
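Compounds are screened against recombinant PI4K2A using PI as substrate and ATP, the latter dispensed at 300 microM. Reactions run one hour at ambient temperature before ADP-Glo detection; full inhibition defined by wells lacking enzyme.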
A number is an active result; . = inactive; ? = inconclusive; / = no result given; ! = a repeat was not active. Rule as the data show it, unless noted: active = activity change below about -65%; inconclusive = mostly about -30% to -63%; inactive = weaker than that.

SMILES | PI5P4K alpha inh | pAkt inh | CtBP-E1A blk | Six1-Eya2 inh | PI4K2A block
Cc1cc(C)cc(NC(=O)Cn2c(=O)oc3cc(S(=O)(=O)N4CC(C)CC(C)C4)ccc32)c1 (stereo unspecified) | . | . | . | . | .
Cc1ccc(C)c(N2CCN(C(=O)C3CCCN(Cc4nc(-c5cccc(Cl)c5)oc4C)C3)CC2)c1 (stereo unspecified) | / | / | / | / | .
CCCS(=O)(=O)c1nc(S(=O)(=O)c2ccc(C)cc2)c(NC)s1 | / | / | / | / | .
COc1ccc2ccccc2c1C=Nn1c(-c2n[nH]c3c2CCC3)n[nH]c1=S | / | / | / | / | .
c1ccc(Nc2nc(NCCN3CCOCC3)nc(Nc3ccccc3)n2)cc1 | . | . | . | . | .
Cc1c(NC(=O)c2cc(-n3cnnc3)ccc2Cl)cccc1-c1nc2ccccc2s1 | / | -88% | . | . | .
O=Cc1ccc(OCc2nnc(-c3ccccc3Br)o2)cc1 | . | . | . | . | .
CC(C)C(=O)NC(c1cccc([N+](=O)[O-])c1)c1ccc2cccnc2c1O (stereo unspecified) | . | . | . | -94 | .
c1ccc(Oc2nc(-c3ccccn3)nc3ccccc23)cc1 | . | . | -94 | -79 | .
COc1ccc(C(=O)Nc2ccc(N3CCCC3)cc2)cc1 | . | . | . | . | .
O=Cc1ccc(N2CCCCCC2)cc1 | . | -127.8% | . | . | .
CCN1CCN(Cc2ccc(NC(=O)c3cc(NC(=O)c4cc(C)on4)cc(OC)c3)cc2C(F)(F)F)CC1 | . | . | . | . | .
COC(=O)c1ccc(N)cc1O | . | . | . | . | .
CCCNC(=O)C1(C)CCCN(C(=O)c2ccc3sccc3c2)C1 (stereo unspecified) | . | . | . | . | .
Cc1nn(-c2ccc(C(F)(F)F)cn2)c(C)c1Oc1ccccc1O | . | . | . | . | .
O=C(CCCn1c(=O)c2ccccc2n(Cc2ccccc2)c1=O)NCc1ccco1 | . | . | . | . | .
COC(=O)c1ccccc1NC(=O)c1cccc(NC(=O)C(C)C)c1 | . | . | / | . | .
Cc1nnc2sc(SCC(=O)Nc3ccc(Br)cc3)nn2c1=O | . | . | . | -87 | .
CSc1nc(-c2ccc(Cl)cc2Cl)[nH]c(=O)c1C#N | . | . | ? | -72 | .
CCc1ccc(/C(C)=N/NC(=O)CNC(=O)/C=C/c2ccccc2OC)cc1 | . | . | . | . | .
Cc1ccc(-n2c(O)c(C=Nc3ccccc3-c3n[nH]c(=S)[nH]c3=O)c3ccccc3c2=O)cc1C | -80.6 | . | . | . | .
O=C(O)c1cccc(-n2cccc2/C=C2/NC(=O)N(c3cccc(Cl)c3)C2=O)c1 | -59.0 | . | . | . | .
COc1cccc(/C=N\NC(=O)Cn2nnc3ccccc32)c1O | . | . | -93 | -93 | .
O=C(/C=C/c1ccco1)Nc1ccc(Oc2ccc(Cl)cc2)cc1 | . | -108% | . | . | .
O=C(Nc1cccc(-c2nc3ccccc3s2)c1)c1cc(-n2cnnc2)ccc1Cl | . | . | . | . | .
SMILES | PI5P4K alpha inh | pAkt inh | CtBP-E1A blk | Six1-Eya2 inh | PI4K2A block
O=C(CN1C(=O)CCC1=O)Nc1ccc(Br)cc1 | / | -103.4% | . | . | .
O=C1S/C(=C\C=C\c2ccco2)C(=O)N1c1ccccc1 | -50 | . | . | . | .
O=C1COc2ccc(-c3csc(NCCc4ccccc4)n3)cc2N1 | . | . | . | . | .
CC(=O)Nc1sc2c(c1C(c1cccs1)N1CCOCC1)CCCC2 (stereo unspecified) | . | -109.6% | . | . | .
O=C(Oc1cncc(Cl)c1)c1ccco1 | . | . | . | . | .
Cc1cc(C)n(S(=O)(=O)c2cc(Cl)ccc2Cl)n1 | . | -120.9% | . | . | .
O=C(Cc1nnc(NC(=O)c2ccccc2)s1)N/N=C\c1ccc(O)c(O)c1 | -75 | . | / | . | .
CCOc1ccc(C2C(C(=O)c3ccc(C)o3)=C(O)C(=O)N2c2nc(C)c(C(=O)OC)s2)cc1 (stereo unspecified) | . | . | / | . | .
CCOC(=O)[C@@H]1[C@H]2COc3cc(OC)ccc3[C@@H]2N2C(=O)N(c3ccc(C)cc3)C(=O)[C@@]12C | . | . | . | . | .
CCOc1ccc(NC(=O)CSc2nnc(-c3ccc(C)cc3)c(-c3ccc(C)cc3)n2)cc1 | / | / | / | / | .
O=C(CSc1nc2ccccc2n1CCc1ccccc1)c1ccc(O)c(O)c1 | -88.7 | . | . | ? | .
CCN1CCN(Cc2ccc(NC(=O)c3ccc(C)c(NC(=O)C(=O)c4c[nH]c5ccccc45)c3)cc2C(F)(F)F)CC1 | -76.9! | . | . | . | .
CCN(Cc1ccccc1)c1ccc(N=Nc2nn(C)c(C)c2[N+](=O)[O-])cc1 | . | . | -68 | -70 | .
Cc1cc(-c2n[nH]c(=S)o2)c(C)n1-c1ccccc1 | / | . | . | . | .
CC(C)(C)NC(=O)C(c1ccncc1)n1c(=O)c(-c2ccco2)nc2ccccc21 (stereo unspecified) | . | . | . | . | .
Cc1ccc(SC2=C(Sc3ccc(C)cc3)C(=O)c3ccccc3C2=O)cc1 | . | . | . | . | .
COc1cccc(NC(=O)CSc2nnc(-c3cccs3)n2C)c1 | . | -107% | . | . | .
COc1cc2[nH]c(=S)nc(NCc3ccc(Cl)cc3)c2cc1OC | . | . | ? | ? | .
Cc1cnc(CNC(=O)CC2C(=O)NCCN2Cc2ccccc2C(F)(F)F)cn1 (stereo unspecified) | . | . | . | . | -60.5
OCC[C@@H]1C[C@H](O)[C@@H](O)[C@]2(OCCc3ccccc32)O1 | . | . | . | -83 | .
CC(C(=O)Nc1ccccc1C(F)(F)F)n1nnc2sc3c(c2c1=O)CCCC3 (stereo unspecified) | / | / | / | / | .
CCN(CC)C(=O)CC[C@@H]1CC[C@]2(CCCN(Cc3cccs3)C2)O1 | / | / | / | / | .
COc1ccc(NC(=O)C2CCCN2S(=O)(=O)c2ccc3nc(-c4ccccc4)[nH]c3c2)cc1 (stereo unspecified) | / | / | / | / | .
O=C1NC(=S)N/C1=C/c1cccc([N+](=O)[O-])c1O | -89 | . | . | . | .
COc1ccc(C2CC(c3cccs3)=NN2S(=O)(=O)c2ccc(C)cc2)cc1 (stereo unspecified) | . | . | . | . | .
SMILES | PI5P4K alpha inh | pAkt inh | CtBP-E1A blk | Six1-Eya2 inh | PI4K2A block
CNc1c(C(=O)O)ccc2c1C(=O)c1ccccc1C2=O | ? | . | . | . | .
NC(=O)NC(=O)CC1S/C(=N/N=C2/NC(=O)CS2)NC1=O (stereo unspecified) | . | . | ? | -78.4 | .
O=[N+]([O-])c1ccc(C[n+]2cccc3ccc4cccnc4c32)cc1 | -58.3 | . | -89.0 | -90.4 | .
CCOC(=O)c1sc(NCCNc2nc(C)c(C(=O)OCC)s2)nc1C | . | -112% | . | . | .
O=C1NC(=S)S/C1=C\c1cc(Cl)ccc1Cl | -62 | . | . | . | .
CNc1ccc(C=C2C=Cc3ccccc32)cc1 | . | . | . | ? | .

From PubChem BioAssay
